# In the library only some 2.6% were active in any assay of this set; here they are far more common.
# PABP FP inh – PABP-poly(A) binding inhibition. P11940. PABP-poly(A) RNA binding, fluorescence polarization. inhibition, % at 35 µM. 1% of 290,000 active;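 further: calls also rest on retests at 20 µM and on dose response follow-up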
# CRFBP-R2 block – blocks CRF-induced signaling of the CRF-BP/CRF-R2 complex; AID 588475; HEK293 CRF-R2/CRF-BP, CRF-induced calcium fluorescence; 0.59% of 350,000 active; inhibition, % at 11.8 µM;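 active means inhibition of the ligand-induced calcium signal above about 50% at the single tested concentration, limit read from the data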
# eIF4H FP inh – inhibitors of RNA binding by human eIF4H | 0.94% of 290,000 active | AID 2012 | eIF4H fluorescence polarization binding assay | Q15056 | inhibition, % at 35 µM;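 further: calls also rest on retests at 20 µM and on dose response follow-up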
# PHOSPHO1 inh – blocks human PHOSPHO1 phosphatase activity; Q8TCT1; recombinant PHOSPHO1, absorbance phosphatase assay; inhibition, % at 13.3 µM; 1.1% of 290,000 active; AID 1565; in the data active means inhibition above about 60%
# PABP1 MLLE inh – blocks PAM2 peptide binding to the PABP1 MLLE domain; 0.36% of 360,000 active; inhibition, % at 20 µM; GST-MLLE / FITC-PAM2 fluorescence polarization; in the data active means inhibition above about 35%, passing the limit was not always enough;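 further: plate controls were DMSO wells with GST-MLLE for no effect and wells lacking GST-MLLE protein for full effect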
# * = called active by the depositor; ? = inconclusive; · = not tested or not shown. Unless noted, how the calls were made is not given here.
SMILES,PABP FP inh,CRFBP-R2 block,eIF4H FP inh,PHOSPHO1 inh,PABP1 MLLE inh
COc1cc2c(C#N)c(N3CCN(C)CC3)nc(N)c2c(N)n1,120*,·,105*,12,3
COc1ccc(C(=O)CSc2nnc(-c3ccco3)c(-c3ccco3)n2)cc1,75*,16,85,28,35
O=C(CSc1nccc(=O)[nH]1)Nc1cccc(S(=O)(=O)N2CCOCC2)c1,-15,0,6,-13,31
CC1(C)CC2CC(C)(CN2/C=C2/CCCCC2=O)C1 (stereo not drawn),12,115*,3,34,14
COc1cc(C)ccc1S(=O)(=O)NC(=O)Cn1nnc(COc2ccc3c(c2)CCCC3)c1C,·,·,·,·,17
O/N=C1/CCc2cccc3cccc1c23,82*,-14,62*,-12,19
Cn1cc(CN2CCN(Cc3ccccc3)C(CCO)C2)c(-c2ccccc2)n1 (stereo not drawn),18,0,-2,-46,13
COCCNc1nc(Oc2cncc(Cl)c2)c2sccc2n1,·,·,·,·,4
Cn1nnc(NC(=O)c2ccc3ccccc3c2)n1,-8,-2,-7,-13,0
Cc1cc(-c2nc3c4c5c(sc4[nH]c(=O)n3n2)CCC5)c(C)o1,-15,-17,98,80*,1
Nn1c(CSc2nc3ccccc3o2)nnc1CSc1nc2ccccc2o1,-10,-35,5,26,19
CC(=O)c1ccc2c(c1)N(CCCN(C)C)c1ccccc1S2,·,11,·,·,50*
Brc1ccc(CSc2nnc(Cc3c[nH]c4ccccc34)o2)cc1,-10,50*,-4,-17,-24
Cc1ccc(S(=O)(=O)NC2=C(N3CCN(Cc4ccccc4)CC3)C(=O)c3ccccc3C2=O)cc1,18,-28,-5,59,1
CN(C)S(=O)(=O)c1cccc(NC(=O)c2ccc(COc3ccccc3)cc2)c1,-6,1,-11,16,-8
CC(=O)c1nn(-c2cccc(Br)c2)cc1C(=O)c1ccco1,5,-7,-6,-1,-4
CCN(Cc1ccccc1)C(c1cc2ccc(C)cc2[nH]c1=O)c1nnnn1CCOC (stereo not drawn),-4,5,-4,99*,-1
COc1ccc(OC)c(NC(=O)C2(C)CCN2C(=O)CC2CC2)c1 (stereo not drawn),·,·,·,·,1
CCOC(=O)C1(C)CCN1C(=O)c1ccc(Cl)nc1 (stereo not drawn),·,·,·,·,5
CCCCOc1ccc(N(CC(=O)NCC2CCCO2)C(=O)CCC(=O)Nc2nccs2)cc1 (stereo not drawn),-12,-40,-8,-11,5
CCOC(=O)c1c(NC(=O)C2CCCO2)sc(C(N)=O)c1C (stereo not drawn),3,-21,-3,16,16
O=C(O)c1cccc(-c2noc(-c3cccc(Cl)c3)n2)c1,·,1,·,·,2
O=C(CSc1nnc(-c2cnccn2)n1Cc1ccco1)c1ccccc1,8,9,0,90*,-56
CSc1ccc(OC2(C)CCN(Cc3ccc4c(c3)OCCO4)C2)cc1 (stereo not drawn),·,·,·,·,-3
CC(C)NC(=O)C1Cc2c(-c3ccccc3Oc3ccccc3)ccnc2O1 (stereo not drawn),·,·,·,·,-13
SMILES,PABP FP inh,CRFBP-R2 block,eIF4H FP inh,PHOSPHO1 inh,PABP1 MLLE inh
CCOC(=O)COn1c(-c2cccc(Cl)c2)nc2ccc([N+](=O)[O-])cc21,11,-48,2,65*,26
O=C(Nc1nc(-c2ccccc2)cs1)c1ccco1,-1,-3,3,8,-9
Cc1cc(C)nc(NN2C(=O)/C(=C/c3ccc(O)cc3)SC2=S)n1,76*,-11,?,-72,-125
Cc1ccc(C(=O)NCC(=O)OCn2nnc3ccccc3c2=O)cc1,·,15,·,·,-4
COc1ccc(C(=O)O/N=C(\C)c2cnccn2)cc1,-10,15,-4,-23,6
CNC(=S)NN=C(C)c1ccc(OC)cc1O,·,8,·,·,43*
COc1ccc2c(C#N)c3ccccn3c2c1,3,-21,17,30,54*
CCn1c(SCc2cccc(C)c2)nnc1-c1ccc(C)cc1,-6,-4,-6,69*,-49
CC(Oc1ccccc1)c1ccnc2nc(N3CCOCC3)nn12 (stereo not drawn),7,-3,7,60*,5
